# Data published in PMC7862700, “An all-to-all approach to the identification of sequence-specific readers for epigenetic DNA modifications on cytosine”.
# Legend:
# Experiment in all cases: DAPPL (digital affinity profiling via proximity ligation, sequencing); 10 mM Tris-HCl pH 7.5, 50 mM NaCl, 1 mM DTT, 4% glycerol, room temperature, 30 min; GST-TFs on glutathione beads, 16-mer random dsDNA library, 0.1% formaldehyde crosslink after washing; high values mean tight binding
# FLI1 = target: T1, FLI1 (Homo sapiens, UniProt Q01543 1-452); settings: protein: recombinant; tags: N-terminal GST; dsDNA, one strand shown
# T1 sequence: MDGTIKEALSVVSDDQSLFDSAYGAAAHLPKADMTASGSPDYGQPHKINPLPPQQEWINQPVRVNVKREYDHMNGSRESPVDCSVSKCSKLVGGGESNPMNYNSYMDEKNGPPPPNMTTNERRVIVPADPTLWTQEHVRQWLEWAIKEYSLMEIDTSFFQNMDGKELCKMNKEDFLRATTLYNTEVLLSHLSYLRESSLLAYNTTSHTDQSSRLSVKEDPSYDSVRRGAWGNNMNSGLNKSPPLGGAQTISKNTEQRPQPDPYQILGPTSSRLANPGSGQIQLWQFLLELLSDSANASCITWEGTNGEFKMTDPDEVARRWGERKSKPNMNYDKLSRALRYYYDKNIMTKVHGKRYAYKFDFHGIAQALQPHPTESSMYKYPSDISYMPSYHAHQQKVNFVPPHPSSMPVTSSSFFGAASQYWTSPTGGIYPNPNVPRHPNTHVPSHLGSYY
# Procedure, shortened: (§1)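 A tag-only sample was pooled with DNA-barcoded human transcription factors that had been expressed in yeast as GST fusions and captured on glutathione beads. The pools were incubated for 30 min at room temperature with 200 nmole of a random double-stranded 16-mer DNA library in Tris/NaCl/DTT/glycerol buffer, then washed, crosslinked with 0.1% formaldehyde, proximity-ligated (BsaI/T4 ligase, 1 h, 37 °C), PCR-amplified and sequenced on an Illumina NextSeq500. Binding signal is each hexamer's read frequency for a factor divided by its frequency for the tag-only sample.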
# ELK1 = target: T2, ELK1 (Homo sapiens, UniProt P19419 1-428); settings: protein: recombinant; tags: N-terminal GST; dsDNA, one strand shown
# T2 sequence: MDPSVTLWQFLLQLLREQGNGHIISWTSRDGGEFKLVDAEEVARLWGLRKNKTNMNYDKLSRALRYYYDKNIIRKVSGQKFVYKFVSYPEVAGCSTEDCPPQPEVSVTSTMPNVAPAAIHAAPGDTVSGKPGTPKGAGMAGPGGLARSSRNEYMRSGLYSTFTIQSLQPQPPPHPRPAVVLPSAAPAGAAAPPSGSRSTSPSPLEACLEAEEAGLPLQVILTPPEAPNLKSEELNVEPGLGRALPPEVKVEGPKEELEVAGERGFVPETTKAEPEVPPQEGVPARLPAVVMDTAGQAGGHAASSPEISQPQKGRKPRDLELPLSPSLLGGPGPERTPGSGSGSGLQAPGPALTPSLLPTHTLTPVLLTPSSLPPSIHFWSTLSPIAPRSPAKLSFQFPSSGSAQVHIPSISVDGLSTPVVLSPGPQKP
# Procedure, shortened: as §1
# GABPA = target: T3, GABPA (Homo sapiens, UniProt Q06546 1-454); settings: protein: recombinant; tags: N-terminal GST; dsDNA, one strand shown
# T3 sequence: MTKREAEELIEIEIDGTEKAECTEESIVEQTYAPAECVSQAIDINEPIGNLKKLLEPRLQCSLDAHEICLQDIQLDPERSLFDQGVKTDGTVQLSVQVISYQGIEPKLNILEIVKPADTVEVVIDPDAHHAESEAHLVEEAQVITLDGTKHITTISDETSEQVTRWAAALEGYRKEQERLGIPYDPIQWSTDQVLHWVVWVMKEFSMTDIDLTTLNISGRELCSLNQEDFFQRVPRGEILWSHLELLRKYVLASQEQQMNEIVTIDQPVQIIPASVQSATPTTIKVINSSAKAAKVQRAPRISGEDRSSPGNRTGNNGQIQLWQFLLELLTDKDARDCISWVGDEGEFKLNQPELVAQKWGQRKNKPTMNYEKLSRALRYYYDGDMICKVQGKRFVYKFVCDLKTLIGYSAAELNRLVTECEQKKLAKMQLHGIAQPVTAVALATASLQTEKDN
# Procedure, shortened: as §1
# ERG = target: T4, ERG (Homo sapiens, UniProt P11308 1-479); settings: protein: recombinant; tags: N-terminal GST; dsDNA, one strand shown
# T4 sequence: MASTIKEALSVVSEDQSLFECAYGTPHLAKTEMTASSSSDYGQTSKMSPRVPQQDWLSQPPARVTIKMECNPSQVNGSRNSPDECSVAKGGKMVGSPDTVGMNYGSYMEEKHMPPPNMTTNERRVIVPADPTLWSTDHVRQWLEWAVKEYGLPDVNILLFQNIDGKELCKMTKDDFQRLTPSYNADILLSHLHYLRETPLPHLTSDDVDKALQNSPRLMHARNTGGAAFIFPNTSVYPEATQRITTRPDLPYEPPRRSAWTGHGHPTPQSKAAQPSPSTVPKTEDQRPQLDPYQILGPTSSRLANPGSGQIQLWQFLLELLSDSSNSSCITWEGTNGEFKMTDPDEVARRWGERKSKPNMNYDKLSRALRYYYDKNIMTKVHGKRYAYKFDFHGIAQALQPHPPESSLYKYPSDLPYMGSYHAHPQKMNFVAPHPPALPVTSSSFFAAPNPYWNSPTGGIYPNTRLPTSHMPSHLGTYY
# Procedure, shortened: as §1
# ELF1 = ELF1 (Homo sapiens, UniProt P32519 1-619); settings: protein: recombinant; tags: N-terminal GST; dsDNA, one strand shown
# Chain of ELF1 (P32519 whole entry): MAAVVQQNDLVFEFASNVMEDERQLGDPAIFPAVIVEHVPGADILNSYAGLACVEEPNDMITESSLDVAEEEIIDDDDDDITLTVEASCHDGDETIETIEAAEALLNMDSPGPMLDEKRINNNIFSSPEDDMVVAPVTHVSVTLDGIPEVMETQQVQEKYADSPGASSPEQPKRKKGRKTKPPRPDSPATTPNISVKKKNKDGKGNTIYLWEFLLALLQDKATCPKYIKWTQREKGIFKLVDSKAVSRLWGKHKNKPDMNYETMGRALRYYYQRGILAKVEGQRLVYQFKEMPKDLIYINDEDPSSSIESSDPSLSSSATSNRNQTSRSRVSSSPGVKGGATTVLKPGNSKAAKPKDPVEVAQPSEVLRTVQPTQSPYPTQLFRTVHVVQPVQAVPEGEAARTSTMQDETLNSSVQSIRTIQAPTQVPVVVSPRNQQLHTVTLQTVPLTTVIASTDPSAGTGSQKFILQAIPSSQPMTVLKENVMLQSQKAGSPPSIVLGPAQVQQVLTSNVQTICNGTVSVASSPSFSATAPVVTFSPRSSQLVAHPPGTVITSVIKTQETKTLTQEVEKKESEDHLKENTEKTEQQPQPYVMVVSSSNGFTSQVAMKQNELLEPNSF
# Procedure, shortened: as §1
# EHF = target: T5, EHF (Homo sapiens, UniProt Q9NZC4 1-300); settings: protein: recombinant; tags: N-terminal GST; dsDNA, one strand shown
# T5 sequence: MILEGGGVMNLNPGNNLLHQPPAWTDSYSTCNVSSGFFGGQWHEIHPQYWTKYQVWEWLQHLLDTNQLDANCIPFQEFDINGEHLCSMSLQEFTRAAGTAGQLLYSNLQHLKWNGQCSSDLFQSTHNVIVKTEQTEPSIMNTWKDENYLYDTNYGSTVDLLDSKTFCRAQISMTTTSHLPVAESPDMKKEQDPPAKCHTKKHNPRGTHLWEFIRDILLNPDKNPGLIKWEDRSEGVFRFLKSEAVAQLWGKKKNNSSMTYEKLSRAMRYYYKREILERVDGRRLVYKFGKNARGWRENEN
# Procedure, shortened: as §1
# SPI1 = SPI1 (Homo sapiens, UniProt P17947 1-270); settings: protein: recombinant; tags: N-terminal GST; dsDNA, one strand shown
# Procedure, shortened: as §1
# SPIB = SPIB (Homo sapiens, UniProt Q01892 1-262); settings: protein: recombinant; tags: N-terminal GST; dsDNA, one strand shown
# Chain of SPIB (Q01892 whole entry): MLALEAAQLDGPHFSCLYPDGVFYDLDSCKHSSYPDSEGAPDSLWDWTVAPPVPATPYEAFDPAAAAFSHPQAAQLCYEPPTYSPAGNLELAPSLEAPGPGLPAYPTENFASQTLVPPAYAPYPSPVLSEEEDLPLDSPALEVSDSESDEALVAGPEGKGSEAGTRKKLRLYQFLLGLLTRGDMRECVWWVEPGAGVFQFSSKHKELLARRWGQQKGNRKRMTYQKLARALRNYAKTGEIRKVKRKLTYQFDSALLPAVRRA
# Procedure, shortened: as §1
# ELK3 = target: T6, ELK3 (Homo sapiens, UniProt P41970 1-407); settings: protein: recombinant; tags: N-terminal GST; dsDNA, one strand shown
# T6 sequence: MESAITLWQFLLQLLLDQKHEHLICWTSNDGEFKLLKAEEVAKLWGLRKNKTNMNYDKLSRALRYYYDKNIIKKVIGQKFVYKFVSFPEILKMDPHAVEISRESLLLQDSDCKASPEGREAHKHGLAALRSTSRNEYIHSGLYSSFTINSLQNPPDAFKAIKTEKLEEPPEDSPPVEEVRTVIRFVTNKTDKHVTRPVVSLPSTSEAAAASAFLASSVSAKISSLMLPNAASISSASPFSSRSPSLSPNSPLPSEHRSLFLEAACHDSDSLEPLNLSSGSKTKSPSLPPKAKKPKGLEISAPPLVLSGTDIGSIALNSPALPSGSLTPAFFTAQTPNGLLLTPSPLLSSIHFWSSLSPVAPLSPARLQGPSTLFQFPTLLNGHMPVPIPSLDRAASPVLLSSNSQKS
# Procedure, shortened: as §1
# FEV = target: T7, FEV (Homo sapiens, UniProt Q99581 1-238); settings: protein: recombinant; tags: N-terminal GST; dsDNA, one strand shown
# T7 sequence: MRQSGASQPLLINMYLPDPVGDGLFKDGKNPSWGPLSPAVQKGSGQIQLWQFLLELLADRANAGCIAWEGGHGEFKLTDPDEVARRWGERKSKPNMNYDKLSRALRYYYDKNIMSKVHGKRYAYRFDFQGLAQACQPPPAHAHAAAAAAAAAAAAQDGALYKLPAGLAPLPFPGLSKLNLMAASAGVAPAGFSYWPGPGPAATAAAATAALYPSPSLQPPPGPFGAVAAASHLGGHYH
# Procedure, shortened: as §1
# ETV5 = ETV5 (Homo sapiens, UniProt P41161 1-510); settings: protein: recombinant; tags: N-terminal GST; dsDNA, one strand shown
# Chain of ETV5 (P41161 whole entry): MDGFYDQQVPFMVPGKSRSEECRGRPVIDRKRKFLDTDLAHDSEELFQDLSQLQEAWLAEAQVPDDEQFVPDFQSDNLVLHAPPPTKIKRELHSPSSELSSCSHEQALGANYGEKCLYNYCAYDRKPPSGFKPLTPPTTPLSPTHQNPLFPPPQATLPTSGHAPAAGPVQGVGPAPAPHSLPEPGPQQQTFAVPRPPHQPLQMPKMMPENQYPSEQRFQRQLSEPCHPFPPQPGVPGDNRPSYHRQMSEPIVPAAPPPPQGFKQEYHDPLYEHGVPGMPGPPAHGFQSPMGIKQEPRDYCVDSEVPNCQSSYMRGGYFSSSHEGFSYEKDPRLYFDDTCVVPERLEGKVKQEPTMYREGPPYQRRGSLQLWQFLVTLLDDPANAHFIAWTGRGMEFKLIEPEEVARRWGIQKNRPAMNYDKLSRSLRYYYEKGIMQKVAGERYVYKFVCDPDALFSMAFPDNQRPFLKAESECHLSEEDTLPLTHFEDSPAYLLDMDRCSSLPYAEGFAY
# Procedure, shortened: as §1
# HSF1 = HSF1 (Homo sapiens, UniProt Q00613 1-529); settings: protein: recombinant; tags: N-terminal GST; chain copies: 3; dsDNA, one strand shown
# Chain of HSF1 (Q00613 whole entry): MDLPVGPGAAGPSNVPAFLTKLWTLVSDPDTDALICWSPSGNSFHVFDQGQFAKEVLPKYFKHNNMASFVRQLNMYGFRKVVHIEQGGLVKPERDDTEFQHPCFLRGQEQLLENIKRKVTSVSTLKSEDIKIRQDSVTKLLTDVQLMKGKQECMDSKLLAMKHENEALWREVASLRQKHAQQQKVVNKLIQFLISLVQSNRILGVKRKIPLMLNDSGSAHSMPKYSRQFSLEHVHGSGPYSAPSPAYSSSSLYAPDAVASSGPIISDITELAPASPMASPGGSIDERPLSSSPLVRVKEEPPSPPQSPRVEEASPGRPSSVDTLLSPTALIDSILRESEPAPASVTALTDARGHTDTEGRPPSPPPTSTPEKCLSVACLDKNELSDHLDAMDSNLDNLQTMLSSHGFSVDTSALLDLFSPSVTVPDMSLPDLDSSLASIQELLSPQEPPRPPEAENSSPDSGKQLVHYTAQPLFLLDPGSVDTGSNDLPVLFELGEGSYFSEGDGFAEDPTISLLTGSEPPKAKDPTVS
# Procedure, shortened: as §1
# SPIC = target: T8, SPIC (Homo sapiens, UniProt Q8N5J4 1-248); settings: protein: recombinant; tags: N-terminal GST; dsDNA, one strand shown
# T8 sequence: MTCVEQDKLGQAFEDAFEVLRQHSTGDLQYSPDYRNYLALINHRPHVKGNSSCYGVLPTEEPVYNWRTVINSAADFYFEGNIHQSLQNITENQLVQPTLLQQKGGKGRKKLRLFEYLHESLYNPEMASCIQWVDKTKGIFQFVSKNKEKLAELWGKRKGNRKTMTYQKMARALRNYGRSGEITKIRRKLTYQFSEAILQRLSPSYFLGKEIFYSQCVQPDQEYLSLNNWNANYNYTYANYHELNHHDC
# Procedure, shortened: as §1
# ELF4 = ELF4 (Homo sapiens, UniProt Q99607 1-663); settings: protein: recombinant; tags: N-terminal GST; dsDNA, one strand shown
# Chain of ELF4 (Q99607 whole entry): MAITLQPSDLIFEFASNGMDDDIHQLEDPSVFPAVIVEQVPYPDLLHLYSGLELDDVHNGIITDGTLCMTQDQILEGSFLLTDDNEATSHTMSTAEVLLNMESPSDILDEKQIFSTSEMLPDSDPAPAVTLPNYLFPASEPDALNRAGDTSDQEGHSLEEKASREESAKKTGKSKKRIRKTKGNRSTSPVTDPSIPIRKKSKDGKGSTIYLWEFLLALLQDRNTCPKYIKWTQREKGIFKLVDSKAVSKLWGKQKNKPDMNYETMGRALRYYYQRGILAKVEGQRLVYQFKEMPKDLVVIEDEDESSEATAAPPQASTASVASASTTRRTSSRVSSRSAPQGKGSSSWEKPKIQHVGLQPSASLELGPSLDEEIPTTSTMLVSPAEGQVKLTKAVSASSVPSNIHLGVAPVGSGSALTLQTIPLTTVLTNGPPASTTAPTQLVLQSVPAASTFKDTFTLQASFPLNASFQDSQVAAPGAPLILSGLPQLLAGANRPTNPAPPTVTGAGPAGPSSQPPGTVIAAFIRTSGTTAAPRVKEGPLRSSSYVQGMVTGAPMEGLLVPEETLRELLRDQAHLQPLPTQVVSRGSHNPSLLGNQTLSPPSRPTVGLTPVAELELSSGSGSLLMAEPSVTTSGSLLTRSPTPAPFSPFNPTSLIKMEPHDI
# Procedure, shortened: as §1
# ELK4 = target: T9, ELK4 (Homo sapiens, UniProt P28324-2 1-405); settings: protein: recombinant; tags: N-terminal GST; dsDNA, one strand shown
# T9 sequence: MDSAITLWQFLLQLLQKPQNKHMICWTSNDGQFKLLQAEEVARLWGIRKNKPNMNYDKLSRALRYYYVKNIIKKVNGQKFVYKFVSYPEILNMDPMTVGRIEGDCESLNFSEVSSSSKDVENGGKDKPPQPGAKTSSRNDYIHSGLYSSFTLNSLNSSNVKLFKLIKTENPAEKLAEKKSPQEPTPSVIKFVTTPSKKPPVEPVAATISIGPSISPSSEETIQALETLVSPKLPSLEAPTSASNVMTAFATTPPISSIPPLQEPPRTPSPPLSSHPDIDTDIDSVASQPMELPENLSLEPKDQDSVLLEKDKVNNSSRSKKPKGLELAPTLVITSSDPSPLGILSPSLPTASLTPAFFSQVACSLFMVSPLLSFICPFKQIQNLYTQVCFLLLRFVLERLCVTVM
# Procedure, shortened: as §1
# ETV2 = target: T10, ETV2 (Homo sapiens, UniProt O00321 1-342); settings: protein: recombinant; tags: N-terminal GST; dsDNA, one strand shown
# T10 sequence: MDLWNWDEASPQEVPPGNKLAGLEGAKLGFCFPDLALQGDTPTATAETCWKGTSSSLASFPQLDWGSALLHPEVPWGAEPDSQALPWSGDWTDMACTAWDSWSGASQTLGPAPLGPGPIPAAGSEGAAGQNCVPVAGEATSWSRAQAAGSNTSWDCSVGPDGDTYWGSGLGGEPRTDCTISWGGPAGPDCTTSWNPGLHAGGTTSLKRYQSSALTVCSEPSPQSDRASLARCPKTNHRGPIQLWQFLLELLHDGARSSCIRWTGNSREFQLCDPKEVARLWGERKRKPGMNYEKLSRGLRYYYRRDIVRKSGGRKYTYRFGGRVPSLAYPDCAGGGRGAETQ
# Procedure, shortened: as §1
# ELF3 = target: T11, ELF3 (Homo sapiens, UniProt P78545 1-371); settings: protein: recombinant; tags: N-terminal GST; dsDNA, one strand shown
# T11 sequence: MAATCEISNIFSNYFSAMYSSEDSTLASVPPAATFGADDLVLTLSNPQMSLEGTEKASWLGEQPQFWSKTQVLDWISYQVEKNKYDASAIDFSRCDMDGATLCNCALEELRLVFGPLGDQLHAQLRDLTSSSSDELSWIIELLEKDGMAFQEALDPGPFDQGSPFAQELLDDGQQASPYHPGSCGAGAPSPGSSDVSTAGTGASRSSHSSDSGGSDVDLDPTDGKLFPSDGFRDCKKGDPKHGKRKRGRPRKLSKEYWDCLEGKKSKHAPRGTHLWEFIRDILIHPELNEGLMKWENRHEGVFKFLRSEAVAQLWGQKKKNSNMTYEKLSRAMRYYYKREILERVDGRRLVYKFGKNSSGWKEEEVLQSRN
# Procedure, shortened: as §1
# CRX = CRX (Homo sapiens, UniProt O43186 1-299); settings: protein: recombinant; tags: N-terminal GST; dsDNA, one strand shown
# Chain of CRX (O43186 whole entry): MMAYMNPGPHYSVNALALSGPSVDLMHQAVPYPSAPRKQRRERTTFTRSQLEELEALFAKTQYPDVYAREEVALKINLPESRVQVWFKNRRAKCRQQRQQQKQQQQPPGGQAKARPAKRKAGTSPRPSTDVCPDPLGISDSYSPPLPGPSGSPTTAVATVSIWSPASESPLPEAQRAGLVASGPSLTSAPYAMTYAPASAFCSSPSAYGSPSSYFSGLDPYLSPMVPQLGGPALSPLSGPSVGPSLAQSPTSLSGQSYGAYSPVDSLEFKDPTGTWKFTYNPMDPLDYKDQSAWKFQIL
# Procedure, shortened: as §1
# ETV1 = ETV1 (Homo sapiens, UniProt P50549 1-477); settings: protein: recombinant; tags: N-terminal GST; dsDNA, one strand shown
# Chain of ETV1 (P50549 whole entry): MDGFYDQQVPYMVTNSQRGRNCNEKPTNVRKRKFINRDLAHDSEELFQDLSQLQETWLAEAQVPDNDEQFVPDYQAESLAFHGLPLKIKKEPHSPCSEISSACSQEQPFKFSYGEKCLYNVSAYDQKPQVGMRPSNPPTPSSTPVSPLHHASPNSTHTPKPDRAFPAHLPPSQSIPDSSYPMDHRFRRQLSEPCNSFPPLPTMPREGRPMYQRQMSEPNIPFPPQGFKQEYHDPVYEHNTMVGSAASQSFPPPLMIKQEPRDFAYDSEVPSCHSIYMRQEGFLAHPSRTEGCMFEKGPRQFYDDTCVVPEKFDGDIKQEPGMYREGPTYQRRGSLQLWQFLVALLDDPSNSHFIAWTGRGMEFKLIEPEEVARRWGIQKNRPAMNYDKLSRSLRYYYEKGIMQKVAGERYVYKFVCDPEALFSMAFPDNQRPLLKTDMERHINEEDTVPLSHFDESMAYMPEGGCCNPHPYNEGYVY
# Procedure, shortened: as §1
sequence,measurement,setting,value
CTTCCG,binding signal,FLI1,"7.32 fold enrichment (6-mer frequency, TF over GST control)"
same,binding signal,ELK1,"8.14 fold enrichment (6-mer frequency, TF over GST control)"
same,binding signal,GABPA,"6.76 fold enrichment (6-mer frequency, TF over GST control)"
same,binding signal,ERG,"8.96 fold enrichment (6-mer frequency, TF over GST control)"
same,binding signal,ELF1,"7.37 fold enrichment (6-mer frequency, TF over GST control)"
same,binding signal,EHF,"7.93 fold enrichment (6-mer frequency, TF over GST control)"
same,binding signal,SPI1,"9.8 fold enrichment (6-mer frequency, TF over GST control)"
same,binding signal,SPIB,"7.71 fold enrichment (6-mer frequency, TF over GST control)"
same,binding signal,ELK3,"9.13 fold enrichment (6-mer frequency, TF over GST control)"
same,binding signal,FEV,"10.5 fold enrichment (6-mer frequency, TF over GST control)"
same,binding signal,ETV5,"8.45 fold enrichment (6-mer frequency, TF over GST control)"
same,binding signal,HSF1,"1.57 fold enrichment (6-mer frequency, TF over GST control)"
same,binding signal,SPIC,"7.54 fold enrichment (6-mer frequency, TF over GST control)"
same,binding signal,ELF4,"7.4 fold enrichment (6-mer frequency, TF over GST control)"
same,binding signal,ELK4,"6.22 fold enrichment (6-mer frequency, TF over GST control)"
same,binding signal,ETV2,"7.7 fold enrichment (6-mer frequency, TF over GST control)"
same,binding signal,ELF3,"6.78 fold enrichment (6-mer frequency, TF over GST control)"
same,binding signal,CRX,"1.27 fold enrichment (6-mer frequency, TF over GST control)"
same,binding signal,ETV1,"7.97 fold enrichment (6-mer frequency, TF over GST control)"
